# High-throughput results deposited in PubChem by NMMLSC.
# Only some compounds are listed: those with a hit (about 1.2% of all), similar ones and a draw of the others.
# DSG3 Ab inh – inhibitors of pemphigus antibody binding to DSG3, primary screen, biochemical, bead-based, flow cytometry, scFv-GFP. binding (percent of control), % at 10 µM. DSG3-coupled beads, scFv-anti-DSG3-GFP binding; stronger effect = lower value. Desmoglein-3 (Homo sapiens), P32926. hit rate 0.48% among 310,000;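 active = binding more than 3 SD below its plate's average and above zero; inconclusive = below that plate limit but binding exactly zero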
# CIT2-GFP yeast – modulators of CIT2-GFP expression in yeast, primary screen, S. cerevisiae, GFP fusion, multiplex flow cytometry, MLPCN library. GFP response vs DMSO, % at 10 µM. S. cerevisiae CIT2-GFP strain, 3 h; 100 means same as DMSO wells. hit rate 0.065% among 320,000;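 active = GFP response relative to DMSO above a set limit, near the screen mean plus 3 SD, cut at about 150% in these data; inconclusive = Fewer than 70 cells measured for a yeast strain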;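 note: ratio of well median GFP fluorescence to mean of DMSO wells on the plate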
# LAP4-GFP MLPCN – modulators of LAP4-GFP expression in yeast, primary screen, S. cerevisiae, multiplex flow cytometry, MLPCN library; hit rate 0.34% among 320,000; AID 2023, 2009; 3 h; median GFP as percent of DMSO wells; GFP response vs DMSO, % at 10 µM;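 active = GFP response vs DMSO above a set limit, about the screen mean plus 3 SD, cut at about 150% in these data; inconclusive = under 70 cell events counted for the yeast strain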
# RPL19A TOR yeast – RPL19A-GFP expression modulators in yeast, primary screen, cell-based, S. cerevisiae, multiplex flow cytometry, MLPCN. S. cerevisiae RPL19A-GFP strain, 3 h; stronger effect = lower value. percent response vs DMSO, % at 10 µM. hit rate 0.3% among 330,000;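 active = percent response vs DMSO below 50%; inconclusive = fewer than 70 events counted for the yeast strain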;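 note: median channel GFP fluorescence of the barcoded RPL19A-GFP strain; ratio of sample median GFP to plate DMSO average so 100% = DMSO; lower means less RPL19A-GFP as with rapamycin TOR inhibition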
# MEP2 TOR yeast – modulators of MEP2-GFP levels in yeast, primary screen, S. cerevisiae, multiplex flow cytometry, MLPCN library; GFP response vs DMSO, % at 10 µM; hit rate 0.51% among 330,000; S. cerevisiae MEP2-GFP strain, 3 h; 100% = DMSO control level; AID 2016, 2009;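 active = GFP response versus DMSO above a set limit, roughly screen mean plus 3 SD, cut at about 180% in these data; inconclusive = fewer than 70 cells counted for a yeast strain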;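 note: median GFP fluorescence of the barcode-gated MEP2-GFP cells per well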
# AGP1-GFP MLPCN – modulators of AGP1-GFP expression in yeast TOR pathway, primary screen, cell-based, multiplex flow cytometry, S. cerevisiae, MLPCN library; 3 h; GFP as percent of DMSO wells; GFP response vs DMSO, % at 10 µM; hit rate 0.02% among 320,000;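 active = GFP response relative to DMSO above a set limit, near screen average plus 3 SD, cut at about 150% in these data; inconclusive = fewer than 70 cells counted for the yeast strain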;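 note: median GFP channel fluorescence of the gated AGP1 strain per well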
# Starred values were filed as active, the others as inactive; ? = inconclusive; nt = not tested or not shown; [ ] = another dose, or the depositor's remark.
SMILES,DSG3 Ab inh,CIT2-GFP yeast,LAP4-GFP MLPCN,RPL19A TOR yeast,MEP2 TOR yeast,AGP1-GFP MLPCN
CC(C)Oc1cccc(C(=O)C2CCCN(C(=O)c3ccccn3)C2)c1 (configuration not stated),100,108,97,99,105,100
O=C1c2ccccc2CCC12N=NCC2c1ccccc1 (configuration not stated),nt,?,133,14*[may fluoresce violet],246*[may fluoresce violet],?
Cc1nc(N)ncc1CCC1OCCO1,103,nt,nt,nt,nt,nt
COc1ccc(OC)c(N=c2ssnc2Cl)c1,101,82,131,92,92,92
Cn1c(O)c(N=NC(=O)CNC(=O)c2ccccc2)c2ccccc21,-36*,105,108,105,116,103
COc1ccccc1C1C2=C(CCCC2=O)N(CC(=O)O)C2=C1C(=O)CCC2,115,?,58,14*[may fluoresce violet],257*[may fluoresce violet],?
COc1ccccc1N(CC(=O)NCCSCc1cccc(C)c1)S(=O)(=O)c1ccccc1,103,106,97,101,98,106
CCOC(=O)c1csc(CCNC(=O)c2ccccc2)n1,102,nt,nt,nt,nt,nt
COc1cccc2sc(N(CCN(C)C)C(=O)/C=C/c3cccs3)nc12,102,?,91,52,193*[may fluoresce violet],?
CC(C)c1ccc2c(c1)C1(NN=C(c3ccccc3)S1)C(=O)N2 (configuration not stated),90,115,171*,94,109,96
N#Cc1c(-c2ccccc2Cl)noc1/C=C/Nc1ccc(C(=O)O)cc1,97,98,93,99,103,103
CCOC(=O)C1=C(O)/C(=C/c2ccc(-c3ccccc3C(=O)O)o2)SC1=Nc1ccc(C)cc1,71*,nt,nt,nt,nt,nt
Cc1ccccc1C(=O)NC(=S)NCC(=O)c1ccccc1,102,100,97,96,103,97
Oc1[nH]c(N=C2N=c3ccccc3=N2)c2ccccc12,?,?,131,90,191*[may fluoresce violet],18
COc1ccc(C(CNC(=O)CNC(=O)c2ccc(F)cc2)N2CCCC2)cc1 (configuration not stated),100,99,98,94,94,94
Cc1ccc(CC(=O)NCC(O)c2ccccc2)cc1 (configuration not stated),120,?,85,46*[may fluoresce violet],284*[may fluoresce violet],?
CCCCOc1ccc(/C=N/NC(=S)Nc2cc(C)ccc2C)cc1,98,125,80,108,106,96
CC(C)CCNC(=O)c1ccc2c(SCC(=O)O)c3c(nc2c1)CCC3,90,108,101,98,99,106
Cc1cc(NC(=O)CS(=O)(=O)c2cn(Cc3ccc(F)cc3)c3ccccc23)no1,-23*,108,120,101,104,107
Cc1nn(-c2ccccc2)c2c1C(c1ccc(O)c(O)c1)N1C(=N2)C(Nc2ccccc2)=Nc2ccccc21 (configuration not stated),95,82,105,89,111,22
Cc1ccc(S(=O)(=O)Nc2ccc(C(=O)N3CCOCC3)cc2)cc1,85,?,91,64,192*[may fluoresce violet],26
c1ccc(CSc2nnc3c(n2)OC(c2ccco2)Nc2ccccc2-3)cc1 (configuration not stated),61*,103,98,103,104,102
O=C1NC(=O)C2(COC3(CCCC3)OC2)S1,nt,93,103,104,98,103
Clc1ccc(-c2nc3cc(CN4CCCCC4)ccc3o2)cc1,72*,93,85,103,101,93
N#C/C(=C/c1ccc(-c2ccc([N+](=O)[O-])cc2)o1)C(=O)Nc1nc(-c2cccs2)cs1,74*,nt,nt,nt,nt,nt
COc1ccc(C(=O)/C=C2\C(=O)Nc3ccc(Br)cc32)cc1,88,nt,nt,nt,nt,nt
Cc1cc(C(=O)N/N=C/C=C/c2ccc([N+](=O)[O-])cc2)n[nH]1,100,96,92,97,105,96
Cc1cccc(NC(=O)CSc2ncnc3nc[nH]c23)c1C,37*,94,101,100,101,102
